Measured values reported in PubChem BioAssay AID1159580 (chemical genetic matrix, 2015).
About 2,000 (36%) of roughly 5,500 compounds were called active. Roughly 18% stayed inconclusive and do not appear here. No stated cut-off is given here; in the data, active means normalized growth mostly below about 0.91 (no sharp cut-off); inconclusive means no clear call, values can overlap the other calls; inactive means mostly above about 0.92. The list shows a part of the results.

Test: chemical genetic growth profiling, strain panel (AID 1159580);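 further: tested at 20 µM; growth read once vehicle control cultures reached saturation at 30 °C; 1 = growth at the plate median or of vehicle wells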
Settings: S. cerevisiae deletion strains, growth OD

Measured: normalized growth

N[C@H](CO)Cc1ccccc1
inactive: locus YAL021C, strain ccr4, stronger effect = lower value 1.01 | locus YAL026C, strain drs2, stronger effect = lower value 1.02 | locus YAL030W, strain snc1, stronger effect = lower value 1.03 | locus YBL061C, strain skt5, stronger effect = lower value 1.03 | locus YBR009C, strain hhf1, stronger effect = lower value 1.03 | locus YBR023C, strain chs3, stronger effect = lower value 1.02 | locus YBR171W, strain sec66, stronger effect = lower value 1.02 | locus YBR231C, strain swc5, stronger effect = lower value 1.02 | locus YBR279W, strain paf1, stronger effect = lower value 1.01 | locus YCL011C, strain gbp2, stronger effect = lower value 1.01 | locus YCL016C, strain dcc1, stronger effect = lower value 0.998 | locus YCL061C, strain MRC1, stronger effect = lower value 1.02 | locus YCL069W, strain vba3, stronger effect = lower value 1.02 | locus YCR088W, strain abp1, stronger effect = lower value 1.01 | locus YDL005C, strain med2, stronger effect = lower value 1.01 | locus YDL040C, strain nat1, stronger effect = lower value 1.02 | locus YDR001C, strain nth1, stronger effect = lower value 1.02 | locus YDR069C, strain doa4, stronger effect = lower value 1.04 | locus YDR137W, strain rgp1, stronger effect = lower value 1.01 | locus YDR159W, strain sac3, stronger effect = lower value 1.06 | locus YDR195W, strain ref2 1.02 | locus YDR297W, strain sur2, stronger effect = lower value 1.05 | locus YDR334W, strain swr1, stronger effect = lower value 1.02 | locus YDR335W, strain msn5, stronger effect = lower value 1.01 | locus YDR392W, strain spt3, stronger effect = lower value 0.927 | locus YEL003W, strain gim4, stronger effect = lower value 1.03 | locus YEL037C, strain rad23, stronger effect = lower value 1.01 | locus YEL061C, strain CIN8 (second series), stronger effect = lower value 1.02 | locus YER015W, strain faa2, stronger effect = lower value 1.03 | locus YER016W, strain bim1, stronger effect = lower value 1.03 | locus YER111C, strain swi4, stronger effect = lower value 1.02 | locus YER155C, strain BEM2 (second series), stronger effect = lower value 1.02 | locus YFR010W, strain ubp6, stronger effect = lower value 1.04 | locus YGL167C, strain pmr1, stronger effect = lower value 1.02 | locus YGL173C, strain kem1, stronger effect = lower value 1.03 | locus YGL227W, strain vid30, stronger effect = lower value 1.03 | locus YGL240W, strain doc1, stronger effect = lower value 1.02 | locus YGL253W, strain hxk2, stronger effect = lower value 1.03 | locus YHR013C, strain ard1, stronger effect = lower value 1.03 | locus YHR027C, strain rpn1, stronger effect = lower value 1.02 | locus YHR030C, strain SLT2, stronger effect = lower value 1.07 | locus YHR079C, strain IRE1, stronger effect = lower value 1.05 | locus YHR142W, strain chs7, stronger effect = lower value 1.03 | locus YJL092W, strain hpr5, stronger effect = lower value 1.02 | locus YJL095W, strain BCK1 (second series), stronger effect = lower value 1.02 | locus YJL095W, strain BCK1, stronger effect = lower value 1.06 | locus YJL115W, strain asf1, stronger effect = lower value 1.01 | locus YJL129C, strain trk1, stronger effect = lower value 1.03 | locus YJL154C, strain vps35, stronger effect = lower value 1.02 | locus YJL164C, strain tpk1, stronger effect = lower value 0.994 | locus YJL166W, strain qcr8, stronger effect = lower value 1.02 | locus YJL187C, strain SWE1, stronger effect = lower value 1.01 | locus YJR066W, strain TOR1, stronger effect = lower value 0.974 | locus YKL160W, strain elf1, stronger effect = lower value 0.996 | locus YKR026C, strain gcn3, stronger effect = lower value 1.02 | locus YKR091W, strain srl3, stronger effect = lower value 1.01 | locus YLL001W, strain dnm1, stronger effect = lower value 1.01 | locus YLL026W, stronger effect = lower value 1.02 | locus YLL041C, strain sdh2, stronger effect = lower value 1.01 | locus YLR027C, strain aat2, stronger effect = lower value 1.01 | locus YLR113W, strain HOG1, stronger effect = lower value 1.05 | locus YLR221C, strain rsa3, stronger effect = lower value 1.03 | locus YLR258W, strain gsy2, stronger effect = lower value 1.05 | locus YLR262C, strain YPT6 (second series), stronger effect = lower value 1.02 | locus YLR320W, strain mms22, stronger effect = lower value 1.03 | locus YLR342W, strain FKS1, stronger effect = lower value 1.03 | locus YLR357W, strain rsc2, stronger effect = lower value 1.05 | locus YLR370C, strain arc18, stronger effect = lower value 1.04 | locus YLR384C, strain iki3, stronger effect = lower value 1 | locus YML120C, strain ndi1, stronger effect = lower value 1.01 | locus YMR058W, strain fet3, stronger effect = lower value 1.02 | locus YMR125W, strain sto1, stronger effect = lower value 1.01 | locus YMR129W, stronger effect = lower value 1.01 | locus YMR205C, strain PFK2, stronger effect = lower value 1.02 | locus YMR231W, strain pep5, stronger effect = lower value 1.02 | locus YNL071W, strain lat1, stronger effect = lower value 1.02 | locus YNL183C, strain NPR1, stronger effect = lower value 0.974 | locus YNL209W, strain ssb2, stronger effect = lower value 1.01 | locus YNL248C, strain rpa49, stronger effect = lower value 1.06 | locus YNL322C, strain KRE1 (second series), stronger effect = lower value 1.02 | locus YNR049C, strain mso1, stronger effect = lower value 1.02 | locus YOR001W, strain rrp6, stronger effect = lower value 1.03 | locus YOR070C, strain gyp1, stronger effect = lower value 1.01 | locus YOR080W, strain dia2, stronger effect = lower value 1.02 | locus YOR083W, strain WHI5, stronger effect = lower value 1 | locus YOR106W, strain vam3, stronger effect = lower value 1 | locus YOR231W, strain MKK1, stronger effect = lower value 1.07 | locus YOR265W, strain rbl2, stronger effect = lower value 1.01 | locus YOR270C, strain vph1, stronger effect = lower value 1.06 | locus YOR290C, strain snf2, stronger effect = lower value 0.978 | locus YPL051W, strain arl3, stronger effect = lower value 1.03 | locus YPL078C, strain atp4, stronger effect = lower value 0.99 | locus YPL106C, strain sse1, stronger effect = lower value 1 | locus YPL240C, strain hsp82, stronger effect = lower value 1.02 | locus YPL256C, strain CLN2, stronger effect = lower value 1.04
